Sampled rows, rich in hits. Any-hit rate of the full collection: about 10%.
Mm-Cpn inhibitor: inhibitors of Methanococcus maripaludis chaperonin TRiC (MmCpn); purified Mm-Cpn ATPase, ADP Transcreener TR-FRET; Potency, µM (doses to about 76.9 µM), without a hit: top-dose activity, negative = inhibition, actives largely listed as inhibitors; 330,000 compounds, 0.031% hits; AID 504842; also: potency is read from the fitted curve at half-maximal effect; nearly all actives have a fitted effect of over 80% in size
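Quantitative HTS used 25 nM Mm-CPN and 10 uM ATP in magnesium/KCl Tris buffer, pH 7.4, with 1 mM DTT. Hydrolysis ran 30 min at 37°C; ADP was read by HTRF.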
Sfp PPTase inh: inhibitors of Bacillus subtilis Sfp phosphopantetheinyl transferase. Biochemical Sfp PPTase activity, qHTS. AID 1490. Potency, µM, without a hit: largest response in the series, negative = inhibition, most hits filed as inhibitors. 310,000 compounds, 3.5% hits. Q9F4F7;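 also: the enzyme is Sfp with the accession as filed and its product quenches rhodamine fluorescence; potency is read from the fitted curve at half-maximal effect; 0% = enzyme reaction without inhibitor and -100% = no enzyme wells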
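Fluorescence-quenching assay with 15 nM Sfp, 5 uM rhodamine-CoA and 12.5 uM BHQ-2-labelled ybbR peptide in pH 7.6 Hepes/MgCl2 buffer. Enzyme was pre-incubated with compound for 15 min at room temperature. Rate was taken from the 30-min fluorescence change (525/598 nm).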
PLK1 PBD inh: PLK1 (human) polo-box domain binding inhibition; AID 720504; P53350; 360,000 compounds, 2.8% hits; Potency, µM, for the others: max response, negative = inhibition, usual class: inhibitors; Plk1 PBD binding of FITC phosphopeptide, fluorescence polarization; also: potency is read from the fitted curve at half-maximal effect; series mostly up to about 57 µM; nearly all actives have a fitted effect of over 65% in size
G9a inh: blocks human histone lysine methyltransferase G9a; Q96KQ7; G9a H3K9 monomethylation, AlphaScreen, 2 h; Potency, µM (doses to about 102 µM), for the others: top-dose activity, negative = inhibition, most hits filed as inhibitors; 350,000 compounds, 8.8% hits; AID 504332; also: potency is read from the fitted curve at half-maximal effect; nearly all actives have a fitted effect of over 75% in size
Target sequence (Q96KQ7 913-1193 limits assumed): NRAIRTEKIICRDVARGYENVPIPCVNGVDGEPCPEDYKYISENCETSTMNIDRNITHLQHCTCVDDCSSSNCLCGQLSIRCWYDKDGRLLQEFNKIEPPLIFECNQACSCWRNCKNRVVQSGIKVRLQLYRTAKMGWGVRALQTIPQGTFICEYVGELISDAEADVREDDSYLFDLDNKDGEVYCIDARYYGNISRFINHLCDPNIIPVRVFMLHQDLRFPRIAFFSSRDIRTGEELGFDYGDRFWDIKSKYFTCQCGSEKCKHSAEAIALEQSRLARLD
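Step 1: enzyme (final 20 nM) with compound, 15 min RT. Step 2: substrate peptide 500 nM and SAM 20 uM, 2 h RT. Step 3: anti-H3K9me1 antibody and AlphaScreen beads, 10 min, then plate read.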
CCT modulator: modulators of cytosolic chaperonin (CCT/TRiC) activity | purified chaperonin ATPase assay, HTRF ADP detection, 30 min | activity change, % (no concentration beside the values), hits read low | 360,000 compounds, 0.3% hits | AID 651819; in the data active = activity change below about -30%
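TRiC at 40 or 20 nM final (batch-dependent) in 30 mM Tris pH 7.4, 100 mM KCl, 5 mM MgCl2, 1 mM DTT, with compound at single 76 uM and 10 uM ATP, 30 min at 37 deg C. ADP detected by HTRF Transcreener, 665/615 ratio.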
VDR inhibitor: vitamin D3 receptor (human) inhibition; P11473; VDR-SRC2-3 peptide fluorescence polarization, 2 h; Potency, µM, inactives show max response, negative = inhibition, most hits filed as inhibitors; 400,000 compounds, 0.93% hits; also: potency is read from the fitted curve at half-maximal effect
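VDR–SRC2-3 interaction, FP format. Cmpds 23 nl via pintool, brief spin, 2 h ambient incubation.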
Active calls of the source: *; ? = inconclusive; / = no result given; [ ] = remark or other dose. Unless noted, calls follow the shape of the dose curve; as a rule, active = well fitted curve in the direction sought with a large enough effect; inconclusive = small, poorly fitted or top-dose-only effect, or another doubt; inactive = no such curve, though single readings can be large; an effect the other way counts as inactive or inconclusive. Unless noted, % is scaled to controls: 0 for no effect and ±100 for the full control effect.

SMILES | Mm-Cpn inhibitor | Sfp PPTase inh | PLK1 PBD inh | G9a inh | CCT modulator | VDR inhibitor
O=C1CCC[C@H]2[C@@H]3CCCN4CCC[C@H](CN12)[C@H]34 | / | 19.3% | / | 37.6%[59 µM] | / | -0.8%
O=C(O)c1sccc1Oc1ccc(F)cc1[N+](=O)[O-] | -0.2% | 20.5% | -11.6% | 35.5µM* | 1.5 | 2.6%
[Cl][Pt+2][Cl].[NH-]C1CCCCC1[NH-] (configuration not stated) | -4.5% | / | -11.2% | 10µM* | -0.4 | 50.1µM*
O=c1[nH]c(=S)[nH]c(O)c1C(c1ccccn1)c1c(O)[nH]c(=S)[nH]c1=O | 1.6% | 25.1µM* | -12.2% | 5.01µM* | 2.1 | 1.7%
CSc1ccc(CN2CCN(Cc3ccccc3Cl)CC2)cc1 | -0.4% | 22.4µM* | -9.2% | 4.47µM* | -1.4 | -10.0%
CC[C@]12C=CCN3CC[C@@]4(c5ccc(OC)cc5N(C)[C@H]4[C@@](O)(C(=O)OC)[C@@H]1OC(C)=O)C32 (some centres not stated) | / | -6.3% | / | / | / | -3.0%
COC(=O)COc1ccc(C[C@@H](C)NC[C@H](O)c2cccc(Cl)c2)cc1 | / | -6.1% | / | / | / | 4.8%
CCOC(=O)C(C)(CC)NC(=O)CSP(=S)(OCC)OCC (configuration not stated) | -1.0% | -18.3% | 4.4% | -10.5%[59 µM] | 0.9 | 12.5%
CCN(c1ccc(C)cc1C)S(=O)(=O)c1nnc(NC(=O)c2ccco2)s1 | -7.3% | 14.3% | 26.7µM* | -6.9% | -4.7 | 12.2%
O=S(=O)(Nc1c(O)ccc2ccccc12)c1ccc(F)cc1 | / | / | 10.6µM* | / | 1.2 | -11.6%
C=C1C(=O)OC2CC(C)C3C=CC(=O)C3(C)C(O)C12 (configuration not stated) | / | / | -13.4% | / | 1.8 | ?
COc1ccccc1N1CCN(Cc2cccc(Br)c2)CC1 | -0.8% | -24.9% | 0.6% | 11.2µM* | -4.4 | -26.2%
Cc1cccc(CN2CCN(C(=O)Cc3ccccc3)CC2)c1 | -2.5% | -16.4% | -15.4% | 28.2µM* | -2.3 | -3.7%
C=CCn1c(O)c(C(CC)=Nc2ccccc2NC(=O)CC)c(=O)[nH]c1=O | 0.5% | 3.9% | -4.6% | ? | -5.3 | -2.7%
FC(F)OC(F)(F)C(F)Cl (configuration not stated) | / | 11.3% | / | 8.8%[12.7 µM] | / | 4.7%
COc1ccc(NC(=O)C2C3CCC(O3)C2C(=O)O)c(OC)c1 (configuration not stated) | 1.1% | -0.7% | -2.1% | 10µM* | 1.7 | 6.3%
CCN1C[C@]2(COC(=O)c3ccccc3N3C(=O)CC(C)C3=O)CC[C@H](OC)[C@@]34C5C[C@@H]6[C@@H](OC)C[C@@](O)(C5[C@H]6OC)[C@](O)([C@@H](OC)C23)[C@@H]14 (some centres not stated) | / | 7.6% | / | 28.2%[59 µM] | / | 1.8%
NCCNC[C@@H](N)CCCN=C(N)N[N+](=O)[O-] | / | 10.7% | / | / | / | -1.1%
CN1C(=O)N(C)C(=O)C2(Cc3cc(NC(=O)c4ccccc4Cl)ccc3N3CCCC32)C1=O (configuration not stated) | -5.0% | -18.4% | -20.7% | / | -0.6 | -7.6%
CCOc1ccc(-n2c(O)c(/C=C3\C=Nc4ccccc43)c(=O)[nH]c2=O)cc1 | 2.4% | -2.5% | 22.9% | -13.7% | 0.5 | 182.6%
CCOC(=O)N1CCCN(/[N+]([O-])=N/Oc2ccc([N+](=O)[O-])cc2[N+](=O)[O-])CC1 | / | -5.2% | / | / | / | ?
O=[N+]([O-])c1ccc(-c2ccccc2)c([As](=O)(O)O)c1 | 1.4% | -15.8% | -21.1% | 12.6µM* | 0.4 | -12.1%
C[C@H]1CC[C@@]2(NC1)O[C@@H]1C[C@H]3[C@@H]4CC[C@@H]5C[C@@H](O)CC[C@@]5(C)[C@@H]4CC[C@]3(C)[C@@H]1[C@@H]2C | / | 16.7% | / | 3.6%[21.5 µM] | / | 0.2%
O=C(COc1ccccc1F)N1CCN(Cc2cc(=O)n3nc(-c4ccccc4Cl)sc3n2)CC1 | / | / | / | 51.5%[59 µM] | / | 11.6%
Cc1cc(C=C2C(=O)NC(=S)NC2=O)c(C)n1C1CCCC1 | 1.2% | 39.8µM* | ? | 44.7µM* | 2.3 | -20.6%
Cc1cccc(N2C(=O)NC(=O)/C(=C\C=C\c3ccco3)C2=O)c1 | -1.7% | 44.7µM* | ? | 3.98µM* | -2.2 | ?

Screens: PubChem, National Center for Advancing Translational Sciences (NCATS)
